Laboratory results: PubChem BioAssay (NCI)
About 83,000 compounds went through this panel and 20% of them were active in at least one assay; those are over-represented in the sample as a whole.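 How to read the values: 0–100, growth inhibition (40 = 60% inhibited); 0, no net growth; -100 to 0, cell death (-40 = 40% of starting cells died; -100 = all dead).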 Calls of active or inactive are those of the source. Rule for the calls: active = growth percent below 10; inactive = the rest.

Test system: HL-60(TB) leukemia
Assay: NCI-60 one-dose screen, 48 h (100 = growth as untreated, 0 = no growth, -100 = all killed)
Settings: 10 µM unless noted

Row | SMILES | growth
1 | CC(=O)Nc1cccc(Nc2nc(NCc3ccccc3)c3ccccc3n2)c1 | -64% (active)
2 | OCC1(CCCc2ccccc2)CCCN(c2nccc3ccccc23)C1 (stereo not given) | 22.7% (inactive)
3 | COc1cc(/C=C2\C(=N)N=C(SCc3nc4ccccc4[nH]3)NC2=O)ccc1O | 83.7% (inactive)
4 | O=C(N1c2ccccc2Sc2ccccc21)n1ccc2cccnc21 | 25.2% (inactive)
5 | COc1ccc(CCC2c3c(cc4c(c3OC)OCO4)CCN2C)cc1 (stereo not given) | -37.5% (active)
6 | CN(C)C(=O)c1cc(-c2ccc3ncnc(N4CCc5cc(F)c(Cl)cc54)c3c2)cnc1N | -73.8% (active)
7 | O=C(c1ccc(Cl)cc1)C1[C@H](c2ccc(Br)cc2)[C@@H](c2ccccc2)NC12C(=O)Nc1ccccc12 (stereo not given in full) | -32% (active)
8 | Cc1ccc(-c2ccc(SCC(=O)Nc3ccc(S(N)(=O)=O)cc3Br)nn2)cc1 | 100% (inactive)
9 | CC(=O)Nc1ccc(C(=O)NC(=S)Nc2ccc(S(N)(=O)=O)cc2)cc1 | 95.5% (inactive)
10 | O=C1CC(Sc2n[nH]c(-c3ccncc3)n2)C(=O)N1c1ccc(Br)cc1 (stereo not given) | 101% (inactive)
11 | Cc1ccc(C(=O)C(c2c[nH]c3ccccc23)c2c[nH]c3ccccc23)cc1 | 17.2% (inactive)
12 | Clc1ccc(-c2nc3ccc(-c4nnc(SCc5ccccc5)o4)cc3[nH]2)cc1 | 51.8% (inactive)
13 | COc1c(F)ccc(C(=O)Nc2ccc3nc(NC(=O)C4CCCN(S(=O)(=O)c5ccc(C#N)cc5)C4)sc3c2)c1F (stereo not given) | 115% (inactive)
14 | C/C(=N\N=C\c1cc([N+](=O)[O-])ccc1Cl)c1ccc2c(c1)Nc1ccccc1S2 | 84.6% (inactive)
15 | O=C(Nc1cccc(C(F)(F)F)c1)c1cncc(C#Cc2cnc3cccnn23)c1 | 29.9% (inactive)
16 | COc1ccc2[nH]c(=O)c(CSc3ccccc3Nc3nccc(-c4ccc5c(c4)OCO5)n3)cc2c1 | 74% (inactive)
17 | CCOc1ccc(/C=N/NC(=O)Cn2nc(Cc3ccccc3)c3onc(C)c3c2=O)cc1 | 89.7% (inactive)
18 | COc1ccc(NC(=O)Nc2ccc(OCc3ccc(F)cc3)cc2)cc1 | 83.1% (inactive)
19 | COc1ccc(-c2cc(C(=O)Oc3ccc(C=O)cc3OC)nn2-c2ccc(S(C)(=O)=O)cc2)cc1 | 86.5% (inactive)
20 | O=C1CCC(N2Cc3c(NCc4ccc(-c5ccccc5)cc4)cccc3C2=O)C(=O)N1 (stereo not given) | 10.7% (inactive)

Row | SMILES | growth
21 | COc1ccc(N=Nc2c(N)nn3c(N)c(C#N)c(-c4ccc(C)cc4)nc23)cc1 | 52.1% (inactive)
22 | CN(C)c1ccc(/C=C/c2nc3ccccc3c(=O)n2CC(=O)Nc2ccc(Cl)cc2)cc1 | 95% (inactive)
23 | O=C(c1ccc(OCCN2CCOCC2)cc1)C1[C@H](c2ccc(Cl)cc2)[C@@H](c2ccccc2)NC12C(=O)Nc1ccc(Cl)cc12 (stereo not given in full) | -12.7% (active)
24 | O=C1NC(=NC23CC4CC(CC(C4)C2)C3)N/C1=C\c1ccc2ncccc2c1 | -11.2% (active)
25 | O=C(N/N=C/c1ccsc1)c1[nH]c2ccc(Br)cc2c1-c1ccccc1 | -33.7% (active)
26 | Cc1cc2c(cc1Cl)C(=O)/C(=C/c1ccccc1)O2 | -13.7% (active)
27 | O=C(Cc1ccc2c(c1)CN(C1CCC(=O)NC1=O)C2=O)NCc1cccc2ccccc12 (stereo not given) | -24.9% (active)
28 | N#Cc1ccc(-c2nn(-c3ccc(C(=O)O)cc3)cc2CNc2cc(Cl)cc(Cl)c2)cc1 | 29.5% (inactive)
29 | Cc1cc(=O)oc2cc(OCCOc3ccc(/C=C/C(=O)Nc4ccccc4N)cc3)ccc12 | 0.0457% (active)
30 | Cc1ccc(C(=O)N/C(=C2/OCCN2C)[P+](c2ccccc2)(c2ccccc2)c2ccccc2)cc1 | 38.8% (inactive)
31 | O=C(NO)c1ccc(Cn2ccc3c(Nc4ccccc4)ncnc32)cc1 | 0.922% (active)
32 | Cc1ccc(/C(N)=N/c2sc(-c3ccccc3)nc2-c2ccccc2)cc1 | 87% (inactive)
33 | N#Cc1c(NC(=O)c2ccc(C(F)(F)F)cc2)sc2c1CCC(O)=C2 | 6.28% (active)
34 | CC[C@]12C=CCN3CC[C@@]4(c5cc(C#CCNc6ccc(C)c(Nc7nccc(-c8cccnc8)n7)c6)c(OC)cc5N(C)[C@H]4[C@@](O)(C(=O)OC)[C@@H]1OC(C)=O)C32 (stereo not given in full) | 30.8% (inactive)
35 | OCc1[nH]nc2cc(Nc3ncc4ccc(Br)c(OC5CCC(O)CC5)c4n3)ccc12 (stereo not given) | -40.1% (active)
36 | CC(=O)NS(=O)(=O)c1ccc(NC(=O)CSC2=NC(c3ccccc3)C(C(C)=O)=C(C)N2)cc1 (stereo not given) | 97.4% (inactive)
37 | N#Cc1c(NC(=O)c2ccc(C(F)(F)F)c(Cl)c2)sc2c1CCC(=O)C2 | -14.4% (active)
38 | Cc1ccc(C(=O)Nc2ccc(-n3c(C)nc4c(cnn4-c4ccccc4)c3=O)cc2)cc1 | 51.4% (inactive)
39 | N#Cc1c(-c2ccccc2Cl)cc(-c2c[nH]c3ccccc23)[nH]c1=O | 68.4% (inactive)
40 | O=C(N/C(=C1/OCCN1Cc1ccccc1)[P+](c1ccccc1)(c1ccccc1)c1ccccc1)c1ccccc1 | -13.1% (active)
